# Source: PubChem BioAssay (EPA / NIEHS)
# Activity calls are given as the source filed them. How the source made its calls: active means hit-call score of the fitted dose curve at least 0.9, where 1 is the maximum; inactive means score below 0.9.
# Key:
# [1] = read-out: Vascular endothelial growth factor receptor 2 (Homo sapiens) (UniProt P35968); test: BSK_4H_VEGFRII: BioMAP Diversity Plus: 4H Assay for Vascular endothelial growth factor receptor 2 (VEGFR2) Biomarker Activity (AID 2283031); settings: primary human endothelial cells (HUVEC); actives raise or lower the signal
# Method in brief: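 VEGFRII levels on human vascular endothelial primary cells were determined by ELISA at 24 hours post-dosing, with gain- or loss-of-signal fitted against DMSO controls.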
# [2] = read-out: Human Leukocyte Antigen - DR isotype (HLADR), HLA-DRA (gene 3122); test: BSK_BE3C_HLADR: BioMAP Diversity Plus: BE3C Assay for Human Leukocyte Antigen - DR isotype (HLADR) Biomarker Activity (AID 2283032); settings: primary human bronchial epithelial cells; actives raise or lower the signal
# Method in brief: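 Human primary bronchial epithelial cells (BE3C system) exposed to compound for 24 hours; cell-surface HLA-DR measured by ELISA, fitted bidirectionally relative to DMSO. Total protein by SRB in parallel cultures tracked cytotoxicity.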
# [3] = read-out: Vascular cell adhesion molecule 1 (VCAM1), VCAM1 (gene 7412); test: BSK_4H_VCAM1: BioMAP Diversity Plus: 4H Assay for Vascular cell adhesion molecule 1 (VCAM1) Biomarker Activity (AID 2283033); settings: primary human endothelial cells (HUVEC); actives raise or lower the signal
# Method in brief: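 Primary human umbilical vein endothelial cells, 4H stimulation system, treated for 24 h; cell-surface VCAM-1 quantified by ELISA. Bidirectional fitting against DMSO; cytotoxicity tracked by SRB total-protein staining in parallel cultures.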
# [4] = read-out: Interferon-gamma inducible Protein 10 (IP10), CXCL10 (gene 3627); test: BSK_BE3C_IP10: BioMAP Diversity Plus: BE3C Assay for Interferon-gamma inducible Protein 10 (IP10) Biomarker Activity (AID 2283034); settings: primary human bronchial epithelial cells; actives raise or lower the signal
# Method in brief: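 Primary human bronchial epithelial cells, with IP-10 measured by ELISA 24 hours after chemical dosing. Bidirectional fit against DMSO; cytotoxicity checked by SRB total protein staining in parallel cultures.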
# [5] = read-out: Monokine induced gamma interferon (MIG), CXCL9 (gene 4283); test: BSK_BE3C_MIG: BioMAP Diversity Plus: BE3C Assay for Monokine induced gamma interferon (MIG) Biomarker Activity (AID 2283035); settings: primary human bronchial epithelial cells; actives raise or lower the signal;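 on outcome: MIG protein measured by ELISA in BE3C cultures after 24 h of dosing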
# Method in brief: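 Primary human bronchial epithelial cells treated for 24 h; MIG levels measured by ELISA, fitted bidirectionally versus DMSO. Parallel SRB total-protein staining assessed cytotoxicity.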
# [6] = read-out: Transforming growth factor beta 1 (TGFb1), TGFB1 (gene 7040); test: BSK_BE3C_TGFb1: BioMAP Diversity Plus: BE3C Assay for Transforming growth factor beta 1 (TGFb1) Biomarker Activity (AID 2283036); settings: primary human bronchial epithelial cells; actives raise or lower the signal
# Method in brief: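 Primary human bronchial epithelial cells dosed with chemical; TGF-b1 measured by ELISA 24 h after dosing. Bidirectional curve fitting against DMSO negative control; SRB total-protein staining in parallel cultures gauged cytotoxicity.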
# [7] = read-out: Plasminogen activator inhibitor-1 (PAI1), SERPINE1 (gene 5054); test: BSK_BE3C_PAI1: BioMAP Diversity Plus: BE3C Assay for Plasminogen activator inhibitor-1 (PAI1) Biomarker Activity (AID 2283037); settings: primary human bronchial epithelial cells; actives raise or lower the signal
# Method in brief: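 Primary human bronchial epithelial cells (BE3C system) exposed 24 h; PAI-1 quantified by ELISA. Parallel sulforhodamine B staining of total protein flags cytotoxicity. Bidirectional fit versus DMSO.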
# [8] = read-out: urokinase plasminogen activator (uPA), PLAU (gene 5328); test: BSK_BE3C_uPA: BioMAP Diversity Plus: BE3C Assay for urokinase plasminogen activator (uPA) Biomarker Activity (AID 2283038); settings: primary human bronchial epithelial cells; actives raise or lower the signal;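 on outcome: uPA protein level quantified by ELISA in cell cultures; uPA read one day after compound addition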
# Method in brief: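 Measured by ELISA: uPA from human primary bronchial epithelial cells 24 h after chemical treatment. Values derive from bidirectional curve fitting with DMSO serving as negative control. Total protein by SRB staining in parallel wells flagged overt cytotoxicity.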
# [9] = read-out: Urokinase-type plasminogen activator receptor (uPAR), PLAUR (gene 5329); test: BSK_BE3C_uPAR: BioMAP Diversity Plus: BE3C Assay for Urokinase-type plasminogen activator receptor (uPAR) Biomarker Activity (AID 2283039); settings: primary human bronchial epithelial cells; actives raise or lower the signal;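 on outcome: cells exposed to compound for one day before measurement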
# Method in brief: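 Primary human bronchial epithelial cells dosed for 24 h; uPAR quantified by ELISA with bidirectional fitting against DMSO. Overt cytotoxicity assessed in parallel cultures by SRB total-protein staining (0.1% SRB, 560 nm).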
# [10] = read-out: Interleukin-6 (IL6), IL6 (gene 3569); test: BSK_CASM3C_IL6: BioMAP Diversity Plus: CASM3C Assay for Interleukin-6 (IL6) Biomarker Activity for (AID 2283040); settings: primary human coronary artery smooth muscle cells; actives raise or lower the signal
smiles,measurement,setting,value
Cc1cccc(C)c1N,outcome,[1],inactive
same,outcome,[2],inactive
same,outcome,[3],inactive
same,outcome,[4],inactive
same,outcome,[5],inactive
same,outcome,[6],inactive
same,outcome,[7],inactive
same,outcome,[8],inactive
same,outcome,[9],inactive
same,outcome,[10],inactive
Oc1ccc(C(c2ccc(O)cc2)(C(F)(F)F)C(F)(F)F)cc1,outcome,[1],inactive
same,AC50,[2],20.1 µM (active)
same,AC50,[3],29.3 µM (active)
same,AC50,[4],24.1 µM (active)
same,AC50,[5],37.3 µM (active)
same,AC50,[6],28.5 µM (active)
same,AC50,[7],21.4 µM (active)
same,AC50,[8],38.2 µM (active)
same,AC50,[9],38.1 µM (active)
same,outcome,[10],inactive
Cc1cc(O)ccc1Cl,outcome,[2],inactive
same,outcome,[3],inactive
same,outcome,[4],inactive
same,outcome,[5],inactive
same,outcome,[6],inactive
same,outcome,[7],inactive
same,outcome,[8],inactive
same,outcome,[9],inactive
same,outcome,[10],inactive
CCCCCCCCCC[N+](C)(C)CCCCCCCCCC,AC50,[2],4.45 µM (active)
same,AC50,[4],5.48 µM (active)
same,AC50,[5],8.77 µM (active)
same,AC50,[6],5.35 µM (active)
same,AC50,[8],5.43 µM (active)
same,AC50,[9],5.55 µM (active)
same,AC50,[10],4.9 µM (active)
Clc1ccc(C(c2ccccc2Cl)C(Cl)(Cl)Cl)cc1 (stereo unspecified),outcome,[2],inactive
same,outcome,[4],inactive
same,outcome,[5],inactive
same,outcome,[6],inactive
same,outcome,[8],inactive
same,outcome,[9],inactive
same,outcome,[10],inactive
ClC1=C(Cl)[C@]2(Cl)[C@@H]3[C@@H](Cl)[C@H]4O[C@H]4[C@@H]3C1(Cl)C2(Cl)Cl,outcome,[2],inactive
same,outcome,[3],inactive
same,outcome,[4],inactive
same,outcome,[5],inactive
same,outcome,[6],inactive
same,outcome,[8],inactive
same,outcome,[9],inactive
same,outcome,[10],inactive
CCNc1nc(NC(C)C)nc(SC)n1,outcome,[2],inactive
same,outcome,[3],inactive
same,outcome,[4],inactive
same,outcome,[5],inactive
same,outcome,[6],inactive
same,outcome,[8],inactive
same,outcome,[9],inactive
same,outcome,[10],inactive
O=S(=O)(O)C(F)(F)C(F)(F)C(F)(F)C(F)(F)F,outcome,[2],inactive
same,outcome,[3],inactive
same,outcome,[4],inactive
same,outcome,[5],inactive
same,outcome,[6],inactive
same,outcome,[8],inactive
same,outcome,[9],inactive
same,outcome,[10],inactive
Nc1ccc(-c2ccc(N)cc2)cc1,outcome,[2],inactive
same,outcome,[3],inactive
same,outcome,[4],inactive
same,outcome,[5],inactive
same,outcome,[6],inactive
same,outcome,[7],inactive
same,outcome,[8],inactive
same,outcome,[9],inactive
same,outcome,[10],inactive
ClC1=C(Cl)[C@]2(Cl)[C@@H]3[C@H]4C[C@H]([C@@H]5O[C@H]45)[C@@H]3[C@@]1(Cl)C2(Cl)Cl,outcome,[2],inactive
same,outcome,[3],inactive
same,outcome,[4],inactive
same,outcome,[5],inactive
same,outcome,[6],inactive
same,outcome,[8],inactive
same,outcome,[9],inactive
same,outcome,[10],inactive
CN(C)CCO,outcome,[2],inactive
same,outcome,[3],inactive
same,outcome,[4],inactive
same,outcome,[5],inactive
same,outcome,[6],inactive
same,outcome,[8],inactive
same,outcome,[9],inactive
same,outcome,[10],inactive
CCC(C)c1cc([N+](=O)[O-])cc([N+](=O)[O-])c1O (stereo unspecified),AC50,[2],20 µM (active)
same,AC50,[3],9.62 µM (active)
same,AC50,[4],1.87 µM (active)
same,outcome,[5],inactive
same,AC50,[6],0.911 µM (active)
same,AC50,[7],1.39 µM (active)
same,AC50,[8],4.72 µM (active)
same,outcome,[9],inactive
same,outcome,[10],inactive
Sc1ccccc1,outcome,[2],inactive
same,outcome,[3],inactive
same,outcome,[4],inactive
same,outcome,[5],inactive
same,outcome,[6],inactive
same,outcome,[8],inactive
same,outcome,[9],inactive
same,outcome,[10],inactive
CC(C)(O)C(=O)Nc1ccc([N+](=O)[O-])c(C(F)(F)F)c1,outcome,[2],inactive
same,outcome,[3],inactive
same,AC50,[4],24.6 µM (active)
same,outcome,[5],inactive
same,outcome,[6],inactive
same,outcome,[8],inactive
same,outcome,[9],inactive
same,AC50,[10],29.1 µM (active)
C[C@]12CCC(=O)C=C1CC[C@@H]1[C@@H]2CC[C@]2(C)C(=O)CC[C@@H]12,outcome,[2],inactive
same,outcome,[3],inactive
same,outcome,[4],inactive
same,outcome,[5],inactive
same,outcome,[6],inactive
same,outcome,[8],inactive
same,outcome,[9],inactive
same,outcome,[10],inactive
CCCCCCCCOC(=O)c1ccccc1C(=O)OCCCCCCCC,outcome,[2],inactive
same,outcome,[3],inactive
same,outcome,[4],inactive
same,outcome,[5],inactive
same,outcome,[6],inactive
same,outcome,[8],inactive
same,outcome,[9],inactive
same,outcome,[10],inactive
COS(=O)(=O)OC,outcome,[2],inactive
same,outcome,[3],inactive
same,outcome,[4],inactive
same,outcome,[5],inactive
same,outcome,[6],inactive
same,outcome,[8],inactive
same,outcome,[9],inactive
same,outcome,[10],inactive
